# Experiments:
# [1] = target: T1, Ephrin type-B receptor 1 (Homo sapiens) (UniProt P54762); conditions: at 10 µM
# T1 sequence (whole entry): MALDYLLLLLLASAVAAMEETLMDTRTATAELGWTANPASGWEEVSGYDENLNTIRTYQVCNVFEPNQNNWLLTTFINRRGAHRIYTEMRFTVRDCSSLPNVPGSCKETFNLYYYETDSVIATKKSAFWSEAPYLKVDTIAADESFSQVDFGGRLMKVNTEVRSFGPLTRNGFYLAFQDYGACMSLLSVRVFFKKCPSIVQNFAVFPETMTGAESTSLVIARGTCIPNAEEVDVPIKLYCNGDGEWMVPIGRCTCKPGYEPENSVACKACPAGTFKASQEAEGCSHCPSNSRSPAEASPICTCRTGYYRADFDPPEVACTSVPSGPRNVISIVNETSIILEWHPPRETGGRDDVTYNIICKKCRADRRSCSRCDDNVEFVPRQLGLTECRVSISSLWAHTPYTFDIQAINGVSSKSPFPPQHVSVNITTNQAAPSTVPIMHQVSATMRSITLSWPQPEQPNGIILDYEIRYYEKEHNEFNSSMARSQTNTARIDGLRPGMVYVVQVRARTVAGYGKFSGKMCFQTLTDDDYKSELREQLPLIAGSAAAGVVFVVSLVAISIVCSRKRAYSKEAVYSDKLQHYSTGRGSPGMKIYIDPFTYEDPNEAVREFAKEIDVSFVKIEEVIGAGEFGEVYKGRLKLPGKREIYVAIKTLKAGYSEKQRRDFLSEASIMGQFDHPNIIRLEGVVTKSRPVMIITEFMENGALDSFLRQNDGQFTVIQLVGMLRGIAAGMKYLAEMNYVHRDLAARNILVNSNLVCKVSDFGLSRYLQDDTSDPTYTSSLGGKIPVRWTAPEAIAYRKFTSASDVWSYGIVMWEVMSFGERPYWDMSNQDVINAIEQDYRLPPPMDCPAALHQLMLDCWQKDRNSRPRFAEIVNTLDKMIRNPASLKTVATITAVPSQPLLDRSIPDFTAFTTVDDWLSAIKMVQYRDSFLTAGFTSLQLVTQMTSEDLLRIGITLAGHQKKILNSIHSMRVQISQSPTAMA
# [2] = target: T2, Ephrin type-B receptor 2 (Homo sapiens) (UniProt P29323); conditions: at 1 µM
# T2 sequence (whole entry): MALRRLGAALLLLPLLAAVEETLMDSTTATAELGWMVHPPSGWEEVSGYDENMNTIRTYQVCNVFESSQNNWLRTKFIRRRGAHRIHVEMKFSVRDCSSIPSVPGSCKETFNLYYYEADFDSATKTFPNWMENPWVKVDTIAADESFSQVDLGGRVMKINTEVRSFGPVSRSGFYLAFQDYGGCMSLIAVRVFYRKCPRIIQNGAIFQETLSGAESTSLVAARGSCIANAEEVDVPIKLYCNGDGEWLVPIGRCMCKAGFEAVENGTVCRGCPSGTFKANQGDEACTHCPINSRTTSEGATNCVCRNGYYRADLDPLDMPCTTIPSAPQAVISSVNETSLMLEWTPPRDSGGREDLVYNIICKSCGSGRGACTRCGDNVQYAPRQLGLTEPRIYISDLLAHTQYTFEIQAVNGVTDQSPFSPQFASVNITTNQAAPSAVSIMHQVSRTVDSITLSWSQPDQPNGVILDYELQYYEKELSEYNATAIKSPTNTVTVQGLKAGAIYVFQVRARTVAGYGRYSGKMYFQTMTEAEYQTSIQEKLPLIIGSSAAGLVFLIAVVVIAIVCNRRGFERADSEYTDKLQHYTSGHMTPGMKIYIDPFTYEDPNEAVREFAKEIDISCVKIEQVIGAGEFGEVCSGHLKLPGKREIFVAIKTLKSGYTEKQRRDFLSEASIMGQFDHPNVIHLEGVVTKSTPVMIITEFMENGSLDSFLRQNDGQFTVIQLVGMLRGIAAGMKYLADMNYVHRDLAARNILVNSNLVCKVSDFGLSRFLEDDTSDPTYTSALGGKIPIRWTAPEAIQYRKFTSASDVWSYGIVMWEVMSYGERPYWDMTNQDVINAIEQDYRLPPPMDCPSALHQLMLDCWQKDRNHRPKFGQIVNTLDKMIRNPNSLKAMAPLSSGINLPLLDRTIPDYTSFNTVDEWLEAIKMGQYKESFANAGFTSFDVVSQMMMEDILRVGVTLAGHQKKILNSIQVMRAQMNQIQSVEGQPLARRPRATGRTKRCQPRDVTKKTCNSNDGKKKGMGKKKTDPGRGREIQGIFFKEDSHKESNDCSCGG
# [3] = target: T2, Ephrin type-B receptor 2 (Homo sapiens); conditions: at 10 µM
# [4] = target: T3, Ephrin type-B receptor 3 (Homo sapiens) (UniProt P54753); conditions: at 1 µM
# T3 sequence (whole entry): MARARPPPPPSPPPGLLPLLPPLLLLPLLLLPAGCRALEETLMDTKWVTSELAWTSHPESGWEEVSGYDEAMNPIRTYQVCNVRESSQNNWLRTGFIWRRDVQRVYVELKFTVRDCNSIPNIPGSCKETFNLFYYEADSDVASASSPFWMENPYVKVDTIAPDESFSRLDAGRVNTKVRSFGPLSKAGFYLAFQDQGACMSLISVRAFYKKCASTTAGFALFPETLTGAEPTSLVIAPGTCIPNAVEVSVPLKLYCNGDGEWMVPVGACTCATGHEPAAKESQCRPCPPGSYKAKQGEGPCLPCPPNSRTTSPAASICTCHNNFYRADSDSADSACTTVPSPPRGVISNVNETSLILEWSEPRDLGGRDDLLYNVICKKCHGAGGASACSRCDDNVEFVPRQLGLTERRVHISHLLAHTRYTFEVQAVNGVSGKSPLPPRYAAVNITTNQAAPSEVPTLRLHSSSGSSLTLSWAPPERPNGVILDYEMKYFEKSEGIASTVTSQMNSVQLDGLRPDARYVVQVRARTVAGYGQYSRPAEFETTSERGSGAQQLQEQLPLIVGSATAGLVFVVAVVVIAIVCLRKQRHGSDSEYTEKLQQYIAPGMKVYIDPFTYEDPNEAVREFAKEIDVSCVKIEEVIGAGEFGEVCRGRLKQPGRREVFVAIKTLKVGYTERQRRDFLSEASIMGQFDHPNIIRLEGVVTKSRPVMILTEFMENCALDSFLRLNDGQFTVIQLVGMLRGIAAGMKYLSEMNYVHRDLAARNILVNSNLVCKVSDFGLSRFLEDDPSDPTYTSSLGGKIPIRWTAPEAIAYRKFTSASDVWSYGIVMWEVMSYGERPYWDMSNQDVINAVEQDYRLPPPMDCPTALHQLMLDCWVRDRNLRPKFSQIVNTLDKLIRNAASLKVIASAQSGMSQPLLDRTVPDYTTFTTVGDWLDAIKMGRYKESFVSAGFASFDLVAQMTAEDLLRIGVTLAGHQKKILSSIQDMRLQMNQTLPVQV
# [5] = target: T3, Ephrin type-B receptor 3 (Homo sapiens); conditions: at 10 µM
# [6] = target: T4, Ephrin type-B receptor 4 (Homo sapiens) (UniProt P54760); conditions: at 1 µM
# T4 sequence (whole entry): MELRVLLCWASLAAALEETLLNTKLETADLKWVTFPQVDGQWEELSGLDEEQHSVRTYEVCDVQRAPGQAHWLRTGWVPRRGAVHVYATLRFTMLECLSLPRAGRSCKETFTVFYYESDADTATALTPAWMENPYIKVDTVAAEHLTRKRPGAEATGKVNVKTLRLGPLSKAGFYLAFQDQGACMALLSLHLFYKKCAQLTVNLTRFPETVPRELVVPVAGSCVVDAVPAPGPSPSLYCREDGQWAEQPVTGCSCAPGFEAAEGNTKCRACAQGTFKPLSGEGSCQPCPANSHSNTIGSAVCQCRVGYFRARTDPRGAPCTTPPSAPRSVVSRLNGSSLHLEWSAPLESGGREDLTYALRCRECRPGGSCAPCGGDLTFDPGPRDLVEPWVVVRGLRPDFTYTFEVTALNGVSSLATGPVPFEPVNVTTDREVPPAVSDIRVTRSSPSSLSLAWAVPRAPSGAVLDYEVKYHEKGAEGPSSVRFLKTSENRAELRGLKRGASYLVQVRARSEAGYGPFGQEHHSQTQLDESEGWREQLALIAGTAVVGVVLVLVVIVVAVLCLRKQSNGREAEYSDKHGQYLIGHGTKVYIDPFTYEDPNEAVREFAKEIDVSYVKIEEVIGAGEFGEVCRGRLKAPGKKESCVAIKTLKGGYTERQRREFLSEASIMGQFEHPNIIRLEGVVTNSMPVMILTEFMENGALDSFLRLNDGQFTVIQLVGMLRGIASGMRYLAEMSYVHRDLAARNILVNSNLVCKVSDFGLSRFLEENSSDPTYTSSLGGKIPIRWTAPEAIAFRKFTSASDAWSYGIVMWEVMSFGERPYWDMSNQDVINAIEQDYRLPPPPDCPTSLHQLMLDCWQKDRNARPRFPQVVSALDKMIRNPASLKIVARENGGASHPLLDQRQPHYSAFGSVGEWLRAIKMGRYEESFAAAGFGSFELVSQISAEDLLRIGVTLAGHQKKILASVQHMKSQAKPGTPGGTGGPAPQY
# [7] = target: T4, Ephrin type-B receptor 4 (Homo sapiens); conditions: at 10 µM
# [8] = target: Receptor tyrosine-protein kinase erbB-4 (Homo sapiens) (UniProt Q15303); conditions: at 1 µM
# [9] = target: Receptor tyrosine-protein kinase erbB-4 (Homo sapiens) (UniProt Q15303); conditions: at 10 µM
# [10] = target: Focal adhesion kinase 1 (Homo sapiens) (UniProt Q05397); conditions: at 1 µM
# Sequence of Focal adhesion kinase 1 (Homo sapiens) (Q05397 2-1052 limits assumed): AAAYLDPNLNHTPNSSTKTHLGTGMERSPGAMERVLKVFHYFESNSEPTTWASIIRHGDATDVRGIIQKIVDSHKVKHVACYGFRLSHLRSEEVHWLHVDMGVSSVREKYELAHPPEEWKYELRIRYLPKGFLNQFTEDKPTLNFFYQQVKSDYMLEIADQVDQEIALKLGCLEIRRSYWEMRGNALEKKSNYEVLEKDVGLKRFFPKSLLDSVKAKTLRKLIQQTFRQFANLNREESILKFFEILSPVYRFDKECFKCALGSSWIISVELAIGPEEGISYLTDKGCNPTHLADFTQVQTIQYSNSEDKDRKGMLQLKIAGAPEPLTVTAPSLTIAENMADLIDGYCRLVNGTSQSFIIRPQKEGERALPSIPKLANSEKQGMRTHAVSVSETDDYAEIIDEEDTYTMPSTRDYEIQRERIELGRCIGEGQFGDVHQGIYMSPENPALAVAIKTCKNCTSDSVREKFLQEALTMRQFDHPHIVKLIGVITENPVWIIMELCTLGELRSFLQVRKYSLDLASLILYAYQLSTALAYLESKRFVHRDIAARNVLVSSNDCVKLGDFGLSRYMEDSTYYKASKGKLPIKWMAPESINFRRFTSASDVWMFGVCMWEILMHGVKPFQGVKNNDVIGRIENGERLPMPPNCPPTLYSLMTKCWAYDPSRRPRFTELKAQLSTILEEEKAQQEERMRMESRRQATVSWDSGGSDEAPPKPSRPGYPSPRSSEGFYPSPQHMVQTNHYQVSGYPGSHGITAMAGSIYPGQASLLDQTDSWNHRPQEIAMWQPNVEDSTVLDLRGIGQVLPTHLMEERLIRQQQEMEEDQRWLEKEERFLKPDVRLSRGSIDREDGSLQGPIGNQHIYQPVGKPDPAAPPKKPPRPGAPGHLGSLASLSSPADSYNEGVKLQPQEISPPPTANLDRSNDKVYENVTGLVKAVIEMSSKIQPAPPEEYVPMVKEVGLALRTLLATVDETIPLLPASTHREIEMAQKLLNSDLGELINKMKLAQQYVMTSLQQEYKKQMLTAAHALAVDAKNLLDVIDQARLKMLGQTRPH
# Sequence of Receptor tyrosine-protein kinase erbB-4 (Homo sapiens) (Q15303 whole entry): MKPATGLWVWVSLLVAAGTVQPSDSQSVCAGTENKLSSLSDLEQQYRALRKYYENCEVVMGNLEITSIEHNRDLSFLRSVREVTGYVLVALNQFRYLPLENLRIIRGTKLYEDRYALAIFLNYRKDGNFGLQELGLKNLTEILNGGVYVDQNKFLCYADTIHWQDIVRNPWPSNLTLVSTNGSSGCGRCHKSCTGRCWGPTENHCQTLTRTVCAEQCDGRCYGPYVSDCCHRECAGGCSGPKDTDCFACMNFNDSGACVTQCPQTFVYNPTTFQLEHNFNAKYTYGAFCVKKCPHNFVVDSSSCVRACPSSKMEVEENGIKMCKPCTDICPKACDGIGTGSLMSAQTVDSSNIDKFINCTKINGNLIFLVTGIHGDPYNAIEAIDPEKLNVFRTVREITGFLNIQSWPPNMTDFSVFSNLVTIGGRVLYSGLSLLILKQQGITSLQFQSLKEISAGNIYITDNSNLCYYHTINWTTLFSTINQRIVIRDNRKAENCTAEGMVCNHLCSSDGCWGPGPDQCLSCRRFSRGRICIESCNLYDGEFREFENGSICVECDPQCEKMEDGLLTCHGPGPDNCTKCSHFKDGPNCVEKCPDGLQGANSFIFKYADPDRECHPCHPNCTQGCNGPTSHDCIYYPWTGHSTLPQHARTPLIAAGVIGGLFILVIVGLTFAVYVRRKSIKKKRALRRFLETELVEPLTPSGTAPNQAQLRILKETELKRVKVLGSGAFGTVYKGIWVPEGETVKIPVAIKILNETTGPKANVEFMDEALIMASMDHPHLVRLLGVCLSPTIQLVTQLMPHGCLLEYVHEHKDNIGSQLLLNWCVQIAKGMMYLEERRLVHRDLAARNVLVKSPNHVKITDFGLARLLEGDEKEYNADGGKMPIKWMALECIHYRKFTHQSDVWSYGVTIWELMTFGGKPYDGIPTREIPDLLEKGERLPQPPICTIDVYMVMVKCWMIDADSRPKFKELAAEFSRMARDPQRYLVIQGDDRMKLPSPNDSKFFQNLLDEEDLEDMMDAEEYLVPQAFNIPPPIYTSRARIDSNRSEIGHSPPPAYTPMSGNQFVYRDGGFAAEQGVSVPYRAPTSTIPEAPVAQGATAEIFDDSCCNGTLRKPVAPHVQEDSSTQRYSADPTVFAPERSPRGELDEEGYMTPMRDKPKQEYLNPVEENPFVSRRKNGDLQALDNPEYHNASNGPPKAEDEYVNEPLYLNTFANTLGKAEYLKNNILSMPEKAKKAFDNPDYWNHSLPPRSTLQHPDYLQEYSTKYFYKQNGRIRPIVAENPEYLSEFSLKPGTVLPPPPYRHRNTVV
compound,measurement,setting,value
Cc1ccc(NC2=CC(=O)c3sc(C)nc3C2=O)cc1,residual activity,[1],97%
same,residual activity,[2],123%
same,residual activity,[3],121%
same,residual activity,[4],104% (inactive)
same,residual activity,[5],99%
same,residual activity,[6],98%
same,residual activity,[7],96%
same,residual activity,[8],77%
same,residual activity,[9],88%
same,residual activity,[10],96%

# — ChEMBL document CHEMBL2218924, “A broad activity screen in support of a chemogenomic map for kinase signalling research and drug discovery” (Biochem J, 2013)
